According to PMC7819943, “Rice protein-binding microarrays: a tool to detect cis-acting elements near promoter regions in rice”:
Over roughly 35,000 sequences, “fluorescence intensity (a.u.)” has its median near 10,000; the highest 2% begin near 52,000. This excerpt belongs to a sample that is enriched for the highest values.

Biological target: T1, OsWOX13 (Oryza sativa, UniProt Q5QMM3 1-267)
T1 sequence: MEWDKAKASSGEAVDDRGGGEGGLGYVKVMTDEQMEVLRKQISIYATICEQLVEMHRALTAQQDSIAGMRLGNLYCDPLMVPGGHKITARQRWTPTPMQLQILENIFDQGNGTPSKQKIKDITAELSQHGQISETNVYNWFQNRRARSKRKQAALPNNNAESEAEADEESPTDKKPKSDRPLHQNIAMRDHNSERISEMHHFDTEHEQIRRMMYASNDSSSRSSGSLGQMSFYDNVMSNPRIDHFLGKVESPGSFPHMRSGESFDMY
Test: protein-binding microarray (RPBM); PBS, 2% BSA, 51.3 ng/ul salmon testes DNA, 50 uM zinc acetate, 200 nM TF, 25 C, 1 h; high values mean tight binding
Conditions: protein: recombinant; tags: N-terminal polyhistidine and DsRed monomer fusion (pET32a); label: CyDye5-dUTP incorporated in the synthesized complementary strand; 3' TTTTT single-stranded linker to array surface; dsDNA, one strand shown
In short: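 An Axon 4000B scanner gave the binding signal as per-feature fluorescence intensity in arbitrary units. This followed washing of a custom Agilent array that had been incubated for 1 h at 25 °C with 200 nM protein in PBS, 2% BSA, salmon testes DNA and 50 µM zinc acetate. The proteins were transcription factors fused at the N-terminus to polyhistidine and DsRed, expressed in E. coli BL21-CodonPlus and purified on Ni–NTA.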

Row | Sequence | binding signal
1 | TCTTCTGATTGCTTTCACACAAGATCCAGCAAAATTAATTCGGAGTCACCTAGTGCAG | 16900 fluorescence intensity (a.u.)
2 | GAAATGGGCCTAATTGTCGGTCACATACCGAGTAAATGGGCGGAGTCACCTAGTGCAG | 4300 fluorescence intensity (a.u.)
3 | ATTTATTAATATTAATATTATTGTGGGAAATTTTAGAATGCGGAGTCACCTAGTGCAG | 3460 fluorescence intensity (a.u.)
4 | TTTTGATTGCACCTTGCTTCTCGTATACACCCTCACCTATCGGAGTCACCTAGTGCAG | 22200 fluorescence intensity (a.u.)
5 | CACATGATTGATATCTCGTCACTGCTCGTAACTTCAGCCTCGGAGTCACCTAGTGCAG | 62100 fluorescence intensity (a.u.)
6 | TTAATTGATTCCATGAAGGTATAATGATACTTTTATGGTACGGAGTCACCTAGTGCAG | 65000 fluorescence intensity (a.u.)
7 | CTCTCTCTCTGATTAGTTAATTGAATACATTGTAAGGGCCCGGAGTCACCTAGTGCAG | 41200 fluorescence intensity (a.u.)
8 | TTTTGTGATAGATTTTATATTAAATATATAGTTTTGTTTTCGGAGTCACCTAGTGCAG | 23400 fluorescence intensity (a.u.)
9 | TATAAATATAATTTATCCAAAGAGCATTTATAAGGACTTCCGGAGTCACCTAGTGCAG | 4240 fluorescence intensity (a.u.)
10 | GTTTAGCAAATCCAGCACCCATTATACAGACTTTCTATGCCGGAGTCACCTAGTGCAG | 65500 fluorescence intensity (a.u.)
11 | ATTGATGAATGTTGACAAACCTGGTTTGATTTGGAGGGAACGGAGTCACCTAGTGCAG | 23500 fluorescence intensity (a.u.)
12 | TAGTTAATTGTGCCAAACAAAATTCAAAATTAAGACATCTCGGAGTCACCTAGTGCAG | 33000 fluorescence intensity (a.u.)
13 | GCGTAATTAGGCGGAGAGATTATAGGGAGAGAGATCGCGACGGAGTCACCTAGTGCAG | 16700 fluorescence intensity (a.u.)
14 | GTATTAATCATGTTTTATCATCTAACAACAACGAAAATACCGGAGTCACCTAGTGCAG | 7970 fluorescence intensity (a.u.)
15 | TTTGGATTGATCATGGTCATTTGTACTTTTGTAGTCTTTACGGAGTCACCTAGTGCAG | 21500 fluorescence intensity (a.u.)
16 | AAAATAAATTTGACTGTGAATATACGTTAACTGGTCATAGCGGAGTCACCTAGTGCAG | 23100 fluorescence intensity (a.u.)
17 | ATCATGATTGCATGATTGATTGCACATTTGCATCATTTCCCGGAGTCACCTAGTGCAG | 63400 fluorescence intensity (a.u.)
18 | GATTTAAATTAGATGGAAGGTTGAGAATTAAGCTGATCCTCGGAGTCACCTAGTGCAG | 13600 fluorescence intensity (a.u.)
19 | GACATATTGTCACCGGTTTTGATTAGTTGTGGATATCTGGCGGAGTCACCTAGTGCAG | 6960 fluorescence intensity (a.u.)
20 | ATACTAATTACTTAATTAGTGACCAGTGATCACTTGTGTGCGGAGTCACCTAGTGCAG | 45800 fluorescence intensity (a.u.)
21 | GACGCCGTCAGCAATGATTGCCTTGCTAGCAGCTGCTTGACGGAGTCACCTAGTGCAG | 4390 fluorescence intensity (a.u.)

Row | Sequence | binding signal
22 | ACTGCTGCCGATTGACTGCTACGAGTAGCTCGCACCTGGCCGGAGTCACCTAGTGCAG | 7450 fluorescence intensity (a.u.)
23 | ACAGATTGAGAGGGAGCTCAGGGAACCAGTCTCACAAAATCGGAGTCACCTAGTGCAG | 8100 fluorescence intensity (a.u.)
24 | CTGGATTGGTGATTGATTATCCGAGCAAGCAAAGACGATGCGGAGTCACCTAGTGCAG | 63800 fluorescence intensity (a.u.)
25 | TTTAATTGATAAATATTATCAATTATTAAACAGATAAGCGCGGAGTCACCTAGTGCAG | 62800 fluorescence intensity (a.u.)
26 | CTTTAAAATTAATTAAATTTGAAAATTAGTAACGAGGGGACGGAGTCACCTAGTGCAG | 26700 fluorescence intensity (a.u.)
27 | TAGCTAATTCTTAATTAATTATACGCTAATGAATCACTTTCGGAGTCACCTAGTGCAG | 23900 fluorescence intensity (a.u.)
28 | ATATAAATTGACTATTAAATATATTGACTATATGTAAATTCGGAGTCACCTAGTGCAG | 25600 fluorescence intensity (a.u.)
29 | AAATTCCGAATTTGATTCTTAATTAAGGCGAGCTATTCACCGGAGTCACCTAGTGCAG | 3490 fluorescence intensity (a.u.)
30 | GGAGATTGACACGTTGGTCTACGTGCCTATGCGTGTGTTCCGGAGTCACCTAGTGCAG | 55600 fluorescence intensity (a.u.)
31 | TGATTAAATTGCTTTAACTTTTATTTAATTTGTAGAAAATCGGAGTCACCTAGTGCAG | 22500 fluorescence intensity (a.u.)
32 | ATGATATAATTAATTAATTAGCGCGCGGTTCCACCTCCCGCGGAGTCACCTAGTGCAG | 60200 fluorescence intensity (a.u.)
33 | ATTCTTAAATTGTTTTAACTAATACTTAATCAGCCATGAACGGAGTCACCTAGTGCAG | 7790 fluorescence intensity (a.u.)
34 | TCACCTTGATTTCAATCATTGGACAAGTGTCCTAGAAAGTCGGAGTCACCTAGTGCAG | 55300 fluorescence intensity (a.u.)
35 | TGTCACAGGTAAATCACTGCAATTAGCGAGTCATGGCTCACGGAGTCACCTAGTGCAG | 8530 fluorescence intensity (a.u.)
36 | GACTTGATTTACAGATTTATTGACAGAGTTTTGCTAAGCTCGGAGTCACCTAGTGCAG | 56600 fluorescence intensity (a.u.)
37 | CTTGTTATTGAATAATGGATTAACTAACTAATAACTAACGCGGAGTCACCTAGTGCAG | 12800 fluorescence intensity (a.u.)
38 | GCACTAGTGATTGGAACAATATTAATTTCAGAAACATTGCCGGAGTCACCTAGTGCAG | 32700 fluorescence intensity (a.u.)
39 | TACTACTAATTATATGCCGATTGAGAGTGTTGTAGCGTCACGGAGTCACCTAGTGCAG | 17700 fluorescence intensity (a.u.)
40 | AACACAGGCTGATGAATGATGATTGAATGAACAGAGACAACGGAGTCACCTAGTGCAG | 22900 fluorescence intensity (a.u.)
41 | CCAACTAATCATGCTTAGTTAGCAATTAAGCCATAAACAACGGAGTCACCTAGTGCAG | 9180 fluorescence intensity (a.u.)
42 | TTGTTGTTATTTAATAAATTAGGAGATCAAATATGTTATTCGGAGTCACCTAGTGCAG | 3300 fluorescence intensity (a.u.)
